# Results published in the supplement of paper PMC12582362.
# Structures can show the parent of a compound that is named as a salt. The whole screen tested about 1,500 compounds, of which about 30 (2%) showed activity.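 The calls were made as follows: active = robust z-score below -2; a few such results were not called.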 For the sample, actives were picked, then their nearest neighbours and some compounds at random.
# System: optoTopBP1 Flp-In 293 T-REx (HEK293) cells
# Assay: light-induced TopBP1 condensate (nuclear foci) count, plate-normalised robust z-score vs non-control wells; higher = more TopBP1 condensates (negative = condensation inhibitor), active = hit call of the paper
# Settings: 10 µM; incubation time 2 h
row,SMILES,light-induced TopBP1 condensate (z-score)
1,C[C@H](O)[C@H](O)[C@H]1CNc2[nH]c(N)nc(=O)c2N1 [Sapropterin dihydrochloride],0.574 (inactive)
2,CCOc1ccccc1C(N)=O [Ethenzamide],-0.0402 (inactive)
3,Cn1nnc2c(C(N)=O)ncn2c1=O [Temozolomide],-0.835 (inactive)
4,CC[C@H]1OC(=O)[C@H](C)[C@@H](O[C@H]2C[C@@](C)(OC)[C@@H](O)[C@H](C)O2)[C@H](C)[C@@H](O[C@@H]2O[C@H](C)C[C@H](N(C)C)[C@H]2O)[C@](C)(O)C[C@@H](C)/C(=N\OCOCCOC)[C@H](C)[C@@H](O)[C@]1(C)O [Roxithromycin],0.222 (inactive)
5,CCCCCOC(=O)Nc1nc(=O)n([C@@H]2O[C@H](C)[C@@H](O)[C@H]2O)cc1F [Capecitabine],0.43 (inactive)
6,COC(=O)Nc1nc2cc(C(=O)c3ccc(F)cc3)ccc2[nH]1 [Flubendazol],-2.01 (active)
7,N=C(N)NCCN1CCCCCCC1 [Guanethidine sulfate],-0.799 (inactive)
8,CC(=O)N[C@H]1[C@H]([C@H](O)[C@H](O)CO)OC(C(=O)O)=C[C@@H]1NC(=N)N [Zanamivir],-0.513 (inactive)
9,CC(C)c1nc(CN(C)C(=O)N[C@H](C(=O)N[C@@H](Cc2ccccc2)C[C@H](O)[C@H](Cc2ccccc2)NC(=O)OCc2cncs2)C(C)C)cs1 [Ritonavir],-1.47 (inactive)
10,COc1cccc(CCc2ccccc2OCC(CN(C)C)OC(=O)CCC(=O)O)c1 (configuration not stated) [Sarpogrelate hydrochloride],0.789 (inactive)
11,C[N+](C)(C)C[C@H](O)CC(=O)[O-] [Levocarnitine],0.0352 (inactive)
12,C[C@@H]1C[C@H]2[C@@H]3C[C@H](F)C4=CC(=O)C=C[C@]4(C)[C@@]3(F)[C@@H](O)C[C@]2(C)[C@@]1(O)C(=O)COC(=O)C(C)(C)C [Flumethasone pivalate],-0.352 (inactive)
13,CC(=O)[C@@]12O[C@](C)(c3ccccc3)O[C@@H]1C[C@H]1[C@@H]3CCC4=CC(=O)CC[C@]4(C)[C@H]3CC[C@@]12C [Algestone acetophenide],-1.65 (inactive)
14,CCCOc1ccc2[nH]c(NC(=O)OC)nc2c1 [Oxibendazol],-3.01 (active)
15,CC(=O)OCC(=O)[C@@]12OC3(CCCC3)O[C@@H]1C[C@H]1[C@@H]3CCC4=CC(=O)C=C[C@]4(C)[C@@]3(F)[C@@H](O)C[C@@]12C [Amcinonide],0.776 (inactive)
16,CN[C@@H]1[C@@H](O[C@H]2O[C@H](CO)[C@@H](N)[C@H](O)[C@H]2O)OC2C[C@@H](N)[C@@H](O[C@H]3[C@H](O)[C@@H](O)[C@H](N)C[C@@H]3N)OC2[C@@H]1O (some centres not stated) [Apramycin],0.974 (inactive)
17,C[C@]12CCC(=O)C=C1C=C[C@@H]1[C@@H]2CC[C@@]2(C)[C@H]1CC[C@@]21CCC(=O)O1 [Canrenone],0.252 (inactive)
18,CCCCc1ccc2[nH]c(NC(=O)OC)nc2c1 [Parbendazole],-0.867 (inactive)
19,COc1c(O[C@@H]2O[C@H](CO)[C@@H](O)[C@H](O)[C@H]2O)cc2c(c1OC)-c1ccc(SC)c(=O)cc1[C@@H](NC(C)=O)CC2 [Thiocolchicoside],-0.423 (inactive)

row,SMILES,light-induced TopBP1 condensate (z-score)
1,CCN(CCO)CCCC(C)Nc1ccnc2cc(Cl)ccc12 (configuration not stated) [Hydroxychloroquine sulfate],-1.68 (inactive)
2,CC(=O)OCC(=O)[C@@]1(O)[C@H](C)C[C@H]2[C@@H]3CCC4=CC(=O)C=C[C@]4(C)[C@@]3(F)[C@@H](O)C[C@@]21C [Dexamethasone acetate],0.214 (inactive)
3,O=C(O)c1ccccc1Nc1cc(Cl)ccc1C(=O)O [Lobenzarit disodium],0.707 (inactive)
4,Cn1cc(C(=O)[C@@H]2CCc3[nH]cnc3C2)c2ccccc21 [Ramosetron hydrochloride],-0.549 (inactive)
5,CC[C@@H]([C@H](C)O)n1ncn(-c2ccc(N3CCN(c4ccc(OC[C@@H]5CO[C@@](Cn6cncn6)(c6ccc(F)cc6F)C5)cc4)CC3)cc2)c1=O [Posaconazole],-2.52 (active)
6,CC[N+](C)(CC)CCC[n+]1c(-c2ccccc2)c2cc(N)ccc2c2ccc(N)cc21 [Propidium iodide],-3.58 (active)
7,CC(C(=O)O)c1cccc(Oc2ccccc2)c1 (configuration not stated) [Fenoprofen calcium salt dihydrate],0.527 (inactive)
8,CCN1CCN(Cc2ccc(Nc3ncc(F)c(-c4cc(F)c5nc(C)n(C(C)C)c5c4)n3)nc2)CC1 [Abemaciclib],-0.486 (inactive)
9,CN[C@@H]1[C@H](O)[C@H](NC)[C@H]2O[C@@]3(O)C(=O)C[C@@H](C)O[C@H]3O[C@@H]2[C@H]1O [Spectinomycin dihydrochloride],0.546 (inactive)
10,Cc1nccn1CC1CCc2c(c3ccccc3n2C)C1=O (configuration not stated) [Ondansetron Hydrochloride],1.05 (inactive)
11,Nc1ncn(C2OC(CO)C(O)C2O)c(=O)n1 (configuration not stated) [Azacytidine-5],0.0662 (inactive)
12,COC(=O)Nc1nc2cc(C(=O)c3ccccc3)ccc2[nH]1 [Mebendazole],-1.07 (inactive)
13,CO/N=C(\C(=O)N[C@@H]1C(=O)N2C(C(=O)[O-])=C(C[n+]3ccn4ncccc43)CS[C@H]12)c1nsc(N)n1 [Cefozopran hydrochloride],0.96 (inactive)
14,O=P(O)(O)C(O)(Cc1cccnc1)P(=O)(O)O [Risedronic acid monohydrate],-0.826 (inactive)
15,OCC(CO)N[C@H]1C[C@](O)(CO)[C@@H](O)[C@H](O)[C@H]1O [Voglibose],1.28 (inactive)
16,Nc1ccn([C@@H]2O[C@H](CO)[C@@H](O)C2(F)F)c(=O)n1 [Gemcitabine],-2.33 (active)
17,C[C@@H](CN1CC(=O)NC(=O)C1)N1CC(=O)NC(=O)C1 [Dexrazoxane hydrochloride],-0.035 (inactive)
18,Cn1ccnc1S [Methimazole],-0.456 (inactive)
19,Cc1c(Cl)cccc1Nc1ncccc1C(=O)O [Clonixin Lysinate],0.77 (inactive)

row,SMILES,light-induced TopBP1 condensate (z-score)
1,CCOc1ccccc1OCCN[C@H](C)Cc1ccc(OC)c(S(N)(=O)=O)c1 [(R)-Tamsulosin hydrochloride],0.258 (inactive)
2,CO/N=C(\C(=O)N[C@@H]1C(=O)N2C(C(=O)OC(C)OC(C)=O)=C(COC(N)=O)CS[C@H]12)c1ccco1 (some centres not stated) [Cefuroxime axetil],-0.531 (inactive)
3,CCN(CC)C(=O)Nc1ccc(OCC(O)CNC(C)(C)C)c(C(C)=O)c1 (configuration not stated) [Celiprolol hydrochloride],-0.488 (inactive)
4,COCC(=O)O[C@]1(CCN(C)CCCc2nc3ccccc3[nH]2)CCc2cc(F)ccc2[C@@H]1C(C)C [Mibefradil],-2.07 (active)
5,C=C1C[C@H]2[C@@H]3C=C(C)C4=CC(=O)CC[C@]4(C)[C@H]3CC[C@]2(C)[C@@]1(OC(C)=O)C(C)=O [Melengestrol acetate],-0.246 (inactive)
6,NC(=O)c1cc[n+](CC2=C(C(=O)[O-])N3C(=O)[C@@H](NC(=O)[C@@H](c4ccccc4)S(=O)(=O)O)[C@H]3SC2)cc1 [Cefsulodin sodium salt],0.128 (inactive)
7,CN1CCC(OC(c2ccccc2)c2ccccc2)CC1 [Diphenylpyraline hydrochloride],-0.243 (inactive)
8,O=C(O)COc1nn(Cc2ccccc2)c2ccccc12 [Bendazac],-0.242 (inactive)
9,CC[C@H]1OC(=O)[C@H](C)[C@@H](O[C@H]2C[C@@](C)(OC)[C@@H](O)[C@H](C)O2)[C@H](C)[C@@H](O[C@@H]2O[C@H](C)C[C@H](N(C)C)[C@H]2O)[C@](C)(O)C[C@@H](C)C(=O)[C@H](C)[C@@H](O)[C@]1(C)O [Erythromycin],-0.359 (inactive)
10,CN(C)c1cc(NC(=O)CNC(C)(C)C)c(O)c2c1C[C@H]1C[C@H]3[C@H](N(C)C)C(O)=C(C(N)=O)C(=O)[C@@]3(O)C(O)=C1C2=O [Tigecycline],0.904 (inactive)
11,CC(C)=CCC1C(=O)N(c2ccccc2)N(c2ccccc2)C1=O [Feprazone],1.11 (inactive)
12,COc1cc(C(=O)NCc2ccc(OCCN(C)C)cc2)cc(OC)c1OC [Trimethobenzamide hydrochloride],-0.218 (inactive)
13,COc1cccc2c1C(=O)c1c(O)c3c(c(O)c1C2=O)C[C@@](O)(C(=O)CO)C[C@@H]3O[C@H]1C[C@H](N)[C@@H](O)[C@H](C)O1 [Epirubicin hydrochloride],-3.05 (active)
14,CC(=O)O[C@H]1C[C@@H]2CC[C@@H]3[C@H](CC[C@@]4(C)[C@H]3C[C@H]([N+]3(C)CCCCC3)[C@@H]4OC(C)=O)[C@@]2(C)C[C@@H]1N1CCCCC1 [Vecuronium bromide],0.392 (inactive)
15,Cc1c(Cl)cccc1Nc1ccccc1C(=O)O [Tolfenamic acid],-0.245 (inactive)
16,COc1ccc(C(=O)c2ccc(C)cc2)c(O)c1 [Mexenone],0.105 (inactive)
17,CCc1c2c(nc3ccc(OC(=O)N4CCC(N5CCCCC5)CC4)cc13)-c1cc3c(c(=O)n1C2)COC(=O)[C@]3(O)CC [Irinotecan hydrochloride trihydrate],1.07 (inactive)
18,Oc1ccc(OCc2ccccc2)cc1 [Monobenzone],-2.29 (active)
19,O=C(CCCl)NCc1ccccc1 [Beclamide],0.736 (inactive)
